Source: PubChem
CHT inh – inhibits the human high affinity choline transporter; Q9GZV3; CHT-expressing cells, membrane potential dye, choline response; hits give low values; B-score at 10 µM; 310,000 compounds, 0.86% hits; AID 488975;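 active means B-score over 3 SD under the library average, and starting fluorescence ratio not unusually high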;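 further: choline stimulus applied at its EC90 after an EC20 pre-addition; B-score computed on integrated fluorescence ratio after choline addition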
MEKK3 PB1 HTS – modulators (inhibitors or enhancers) of MEK5 binding to human MEKK3 PB1 domain; bead-based flow cytometry, Alexa488-MEK5 binding to MEKK3; actives lie on both sides; 0 = blocked by unlabeled MEK5, 100 = vehicle; binding response (% of control), % at 10 µM; 290,000 compounds, 1.4% hits; AID 1529;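 active means binding response more than 3 SD above or below the average of its plate-row segment, actives on both sides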;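 further: Alexa488 bead fluorescence after subtracting the streptavidin-only scavenger bead signal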
Target sequence (Q99759 whole entry, looked up, the tested form may be a part): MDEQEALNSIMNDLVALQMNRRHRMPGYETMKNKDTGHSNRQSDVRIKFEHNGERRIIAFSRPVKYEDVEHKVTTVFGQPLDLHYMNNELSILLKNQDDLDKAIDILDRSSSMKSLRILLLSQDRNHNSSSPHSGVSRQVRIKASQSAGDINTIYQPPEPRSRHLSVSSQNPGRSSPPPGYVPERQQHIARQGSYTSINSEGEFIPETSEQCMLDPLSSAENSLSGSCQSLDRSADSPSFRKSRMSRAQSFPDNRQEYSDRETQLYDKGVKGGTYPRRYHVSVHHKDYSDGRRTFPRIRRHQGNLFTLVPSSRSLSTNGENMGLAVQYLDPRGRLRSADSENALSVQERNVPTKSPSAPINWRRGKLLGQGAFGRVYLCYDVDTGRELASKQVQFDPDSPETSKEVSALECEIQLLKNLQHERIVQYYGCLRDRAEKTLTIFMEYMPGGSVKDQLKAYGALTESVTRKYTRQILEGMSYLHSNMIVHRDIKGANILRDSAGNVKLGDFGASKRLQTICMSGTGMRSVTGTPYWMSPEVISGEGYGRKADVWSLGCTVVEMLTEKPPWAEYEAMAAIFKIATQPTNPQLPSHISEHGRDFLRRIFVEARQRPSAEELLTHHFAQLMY
CHT PAM – human CHT allosteric activation; 310,000 compounds, 0.49% hits; Q9GZV3; B-score at 10 µM; CHT-expressing cells, membrane potential dye, choline EC20; hits give high values; LV-AA mutant CHT in HEK293 cells;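 active means initial fluorescence not abnormally high and integrated response B-score, plate-corrected, over 3 SD above library mean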
MEKK2 mut-MEK5 – signal of MEK5 binding to mutant human MEKK2 PB1 domain. bead flow cytometry, Alexa488-MEK5 binding to MEKK2 mutant. 290,000 compounds, 0.35% hits. percent response, % at 10 µM; in the data active means percent response above about 24%, passing the limit was not always enough
Mot1-301 SUMO – inhibitors of SUMOylation pathway: yeast Mot1-301 growth rescue; S. cerevisiae Mot1-301 growth rescue, ATP luminescence, 38.5C; percent above DMSO median, 100 means doubled; growth rescue, % at 18.8 µM; 320,000 compounds, 1% hits; AID 2716;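 active means every valid replicate shows activation above 250% relative to neutral control wells; inactive means the rest, any valid replicate at or below 250%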;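 further: OY570 slx delta 5 strain wells were the positive control but not used for scaling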
MEKK2wt PB1 HTS – raises or lowers MEK5 binding to wildtype human MEKK2 PB1 domain; Q9Y2U5; bead flow cytometry, Alexa488-MEK5 binding to MEKK2 WT; actives lie on both sides; binding response (% of control), % at 10 µM; 290,000 compounds, 1.1% hits; AID 1531; in the data active means binding response below about 67% or above about 130%
An asterisk follows results filed as active; i = inactive; x = not tested or not shown; + = active, no number; [ ] = another dose, or the depositor's remark. Sampled rows, rich in hits. Any-hit rate of the full collection: about 4.1%.

SMILES	CHT inh	MEKK3 PB1 HTS	CHT PAM	MEKK2 mut-MEK5	Mot1-301 SUMO	MEKK2wt PB1 HTS
COc1cc(OC)cc(N2C(=O)CC(N3CCC(C(=O)N4CCCCC4)CC3)C2=O)c1 (centres undefined)	i	99	i	-5	298*	105
Cc1ccc(C(C)C)cc1OCCCCN1CCCC1	i	100	i	-1	320*	84
COc1cccc(/C=C2\SC(=S)N(C(C(=O)O)c3ccccc3)C2=O)c1OC (centres undefined)	i	98	i	1	23	-4.0*
COc1ccccc1N1CCN(C(=O)c2sc3nc(C)nc(N4CCN(c5ccccn5)CC4)c3c2C)CC1	i	100	i	2	-18	98
Fc1ccc(C2=Nc3cccc4cccc(c34)N2)cc1	i	99	i	-5	155	98
O=C(NNS(=O)(=O)c1ccc(Cl)cc1)c1cnn(-c2ccccc2)c1-n1cccc1	i	104	i	1	4	96
O=C(c1ccccc1)c1ccc(OCCCN2CCCC2)cc1	i	100	i	-2	+	96
Fc1ccc(-c2noc(C3CCN(Cc4cccnc4)CC3)n2)cc1	i	106	i	13	848*	113
CCN1/C(=C\C=C2\C(=O)N(c3ccccc3)C(=S)N2C)Sc2ccccc21	x	75*[inhibitor]	x	-41	x	44*[inhibitor]
C/C(=N\NC(=O)CC1N=C(Cc2ccccc2)NNC1=O)c1ccc(Cl)cc1Cl (centres undefined)	i	109	i	8	142	110
CCCN1CCN(C(=O)C2CCN(S(=O)(=O)c3ccc4c(c3)NC(=O)C(C)S4)CC2)CC1 (centres undefined)	i	100	i	25*	-11	51*
COc1cccc(C2/C(=C(\O)c3ccc4c(c3)OCCO4)C(=O)C(=O)N2CCN(C)C)c1 (centres undefined)	i	100	i	0	352*	101
O=C(NC(=S)Nc1cccc(Cl)c1N1CCCCC1)c1ccco1	i	102	i	4	0	105
COc1cc(/C=N/NC(=O)c2nnn(-c3nonc3N)c2C(C)C)ccc1OCc1ccc(F)cc1	i	101	i	0	-12	103
Cc1cc(N2CCCC2)c(C)cc1C=O	i	95	i	-6	0	-46*
O=C(CSc1nc2cccnc2n1Cc1ccccc1)NC1CCCCC1	i	97	i	0	270	108
C1CN(CC23CC4CC(CC(C4)C2)C3)CCO1	i	101	i	9	344*	101
Cc1nccc(-c2cc(-c3ccc(Cl)cc3Cl)no2)n1	i	101	i	3	328*	106
COc1ccc(-c2cn3nc(SCC(=O)NC4CCCCC4)ccc3n2)cc1	i	96	i	-4	553	100
O=C(CCCN1C(=O)c2ccccc2C1=O)OC1CSCC1NC(=O)c1ccccc1 (centres undefined)	i	88	i	-6	299*	98
CCC(=O)Nc1nc(-c2ccc3c(c2)CC(C)N3S(C)(=O)=O)cs1 (centres undefined)	i	99	i	5	-9	-1.0*
COc1ccc(CC(=O)Nc2ccccc2Oc2ccccc2)cc1	-6.2*	92	i	-10	-4	82
COc1ccccc1NC(=O)CSc1nnc(CCNC(=O)c2ccc(C)cc2)n1C	i	79	i	-13	-3	83
O=C(CCNC(=O)c1ccc([N+](=O)[O-])cc1)NNC(=O)c1ccccc1F	x	x	x	x	-14	x
CCC(C(=O)Nc1ccncc1)c1ccccc1 (centres undefined)	i	101	i	0	-8	101
SMILES	CHT inh	MEKK3 PB1 HTS	CHT PAM	MEKK2 mut-MEK5	Mot1-301 SUMO	MEKK2wt PB1 HTS
COc1cccc(C(C(=O)NC(C)(C)C)N(CCC(C)C)C(=O)CCC(=O)Nc2cc(C)on2)c1OC (centres undefined)	i	99	i	-2	-4	96
O=C(CSCc1ccccc1)N=Nc1c(O)[nH]c2ccccc12	i	103	i	-1	10	102
CC(=O)N(c1ccc(Cl)cc1)c1cn(C(C)=O)c2ccccc12	i	101	i	1	-15	100
O=C(Cn1nc(-c2ccc(Cl)cc2)c2ccccc2c1=O)NCC1CCCO1 (centres undefined)	i	100	i	-5	333*	96
COc1ccc(C(=O)CSc2nnc(CNC(=O)c3ccc(OC)c(OC)c3)n2C)cc1	i	x	i	x	x	x
CC[C@H]1C/C=C\Cc2ccccc2[C@H](C(=O)C[C@@H](O)CC(C)=O)OC1=O	x	x	x	x	-16	x
O=[N+]([O-])c1ccccc1/C=N/Nc1nnc(-c2ccccc2)c(-c2ccccc2)n1	i	88	i	-2	3	79
COc1cccc(N2CCN(C(=O)c3oc4ccccc4c3NC(=O)CCc3cc(OC)no3)CC2)c1	i	102	i	0	11	101
O=C(O)COc1ccccc1/C=N/NC(=O)Cc1ccccc1	i	96	i	-7	-19	-12*
COc1cc(OC)c2c(-c3ccccc3)cc(=O)oc2c1C(CC(=O)N1CCN(c2ccccc2)CC1)c1ccc2c(c1)OCO2 (centres undefined)	x	131*	x	0	x	145*
O=C1/C(=C/c2ccccc2)CCCc2ccccc21	i	105	i	-2	-10	99
Nc1c(N2CCCC2)cc(Cl)c2nonc12	i	93	i	-2	-15	92
Cc1c(Cl)cccc1NC(=S)NNc1ncc(C(F)(F)F)cc1Cl	-5.3*	102	i	0	-11	101
CCOCCCNC(=O)c1c(-c2ccccc2)noc1C	i	100	i	2	338*	103
Cc1ccn2c(NC(=O)C(C)(C)Oc3ccc(Cl)cc3)c(-c3cccs3)nc2c1	-7.9*	98	i	11	-2	90
Cc1ccc(/C=C/C(=O)OCn2nnc3ccccc3c2=O)o1	i	106	i	-4	10	104
Cc1ccc(O)c(-c2cc(-c3cccc(Br)c3)n[nH]2)c1	i	102	i	-5	280*	104
O=C1C2C3C=CC(C4CC34)C2C(=O)N1Cc1ccco1 (centres undefined)	i	96	i	-2	-10	99
CC(C)CNC(=O)COC(=O)c1cc(S(=O)(=O)N2CCCCC2)ccc1N1CCOCC1	i	104	i	6	277*	104
CCn1c(C)c(C)c2cc(C(=O)NCCCN3CCCCC3)ccc21	i	103	i	31*	-16	1.0*
N/C(=N\OC(=O)Cc1ccccc1)c1ccccc1Cl	i	102	i	-5	8	102
CC1=NN(c2ccccc2)C(=O)C1C=Nc1ccccc1O (centres undefined)	-5.2*	88	i	-16	17	87
Cc1cccc(NS(=O)(=O)c2ccc(C3CCCCC3)cc2)c1	i	99	i	-4	792*	93
CNc1nc2c(N)ncnc2n1[C@H]1O[C@@H](CO)[C@H](O)[C@@H]1O	-7.6*	100	i	10	270	114
